Shown are actives, neighbours in structure and some others; about 19% of the full set was active somewhere.
HT1080NT lethal – qHTS for induction of synthetic lethality in tumor cells producing 2HG: qHTS for the HT-1080-NT fibrosarcoma cell line. AID 686970, 2013. HT-1080-NT fibrosarcoma viability, CellTiter-Glo ATP luminescence, 48 h. 1.6% of 360,000 active. Potency, µM (highest dose often 46.1 µM), usual class: cytotoxic;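 further: NT is the 2HG producing partner of a matched IDH1 knockdown line; nearly all actives have a fitted effect of over 55% in size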
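Toxicity toward the 2HG-producing NT line was scored as %Activity, normalised to DMSO and no-cell wells, from CellTiter-Glo luminescence after 48 hours' treatment.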
HT1080 IDH1KD tx – qHTS for induction of synthetic lethality in tumor cells producing 2HG: qHTS for the HT-1080-IDH1KD cell line; HT-1080 IDH1 knockdown viability, ATP luminescence, 48 h; Potency, µM (top dose mostly 46.1 µM), hits mostly cytotoxic; 2% of 360,000 active; AID 686971, 2013
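Cytotoxicity counter-line: IDH1KD HT-1080, 48 h, CellTiter-Glo. Curves classed by r2, magnitude and activity.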
DT40 TDP1 no CPT – qHTS for Inhibitors of human tyrosyl-DNA phosphodiesterase 1 (TDP1): qHTS in cells in absence of CPT. Potency, µM (doses to about 46.2 µM), hits mostly inhibitors. DT40 Tdp1-/- hTDP1 cells, no CPT, ATP luminescence, 48 h. 15% of 420,000 active. AID 686978, 2013; further: nearly all actives have a fitted effect of over 55% in size
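A cellular qHTS used chicken DT40 cells lacking endogenous Tdp1 but carrying stably transfected human TDP1. Compounds were applied without camptothecin, and cell growth kinetics were judged by ATP-dependent luminescence after ≥48 hr.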
TDP1 cell CPT – qHTS for Inhibitors of human tyrosyl-DNA phosphodiesterase 1 (TDP1): qHTS in cells in presence of CPT. Potency, µM (doses to about 46.2 µM), most hits filed as inhibitors. 12% of 420,000 active. chicken DT40 Tdp1-/-;hTDP1 cells + 20 nM CPT, ATP luminescence, 48 h. AID 686979, 2013; further: nearly all actives have a fitted effect of over 55% in size
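Cell growth measured by CellTiter-Glo luminescence after a minimum 48 h, 37 C compound exposure with 20 nM CPT in Tdp1-knockout DT40 cells stably expressing hTDP1, seeded 400/well; qHTS titration format.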
IL-1B inflam inh – qHTS for Inhibitors of Inflammasome Signaling: IL-1-beta AlphaLISA Primary Screen | 4.7% of 360,000 active | activity change, % at 57.5 µM | THP-1 LPS/ATP IL-1B secretion, AlphaLISA, 16 h; hits give low values | AID 743279, 2014; in the data active means activity change below about -50%; inconclusive means mostly about -30% to -49%
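THP-1 cells pretreated 1 hr with compounds (up to 57.5 uM final), then stimulated with LPS (250 ng/mL final) plus ATP (1.25 mM final); secreted IL-1B measured by AlphaLISA after 16 hr, decreased signal indicating inhibition.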
A number is an active result; [ ] = another dose, or the depositor's remark. Unless noted, the call rests on the fitted dose curve; in most records, active means well fitted curve in the direction sought with a large enough effect; inconclusive means small, poorly fitted or top-dose-only effect, or another doubt; inactive means no such curve, though single readings can be large; an effect the other way counts as inactive or inconclusive.

For CCCc1ccccc1OCCNC(C)=O the results were HT1080NT lethal inactive, HT1080 IDH1KD tx inactive, DT40 TDP1 no CPT 18µM, TDP1 cell CPT 18µM and IL-1B inflam inh inactive.
Screening CCOC(=O)C1(CCOc2ccccc2)CCN(Cc2cccs2)CC1 returned HT1080NT lethal inconclusive, HT1080 IDH1KD tx inactive, DT40 TDP1 no CPT inconclusive, TDP1 cell CPT inconclusive and IL-1B inflam inh inactive.
CC(=O)Nc1cc(-c2cccc(F)c2)cn2c(-c3ccc(S(C)(=O)=O)cc3)cnc12 was read as HT1080NT lethal inactive, HT1080 IDH1KD tx inactive, DT40 TDP1 no CPT 20.6µM, TDP1 cell CPT inconclusive and IL-1B inflam inh -52.4.
`CCOC(=O)c1ccc(NC(=O)C2(c3ccccc3)CCCC2)cc1` gave HT1080NT lethal inactive, HT1080 IDH1KD tx inactive, DT40 TDP1 no CPT inconclusive, TDP1 cell CPT inconclusive and IL-1B inflam inh inactive.
Screening COc1ccc(S(=O)(=O)N(CC(=O)NCCC(C)C)c2ccccc2)cc1OC returned HT1080NT lethal inactive, HT1080 IDH1KD tx inactive, DT40 TDP1 no CPT inconclusive, TDP1 cell CPT inactive and IL-1B inflam inh inactive.
`C=CCn1c(=O)c2ccccc2n2c(SCc3nc(N)nc(Nc4ccccc4C)n3)nnc12` gave HT1080NT lethal inactive, HT1080 IDH1KD tx inactive, DT40 TDP1 no CPT inconclusive, TDP1 cell CPT inconclusive and IL-1B inflam inh inactive.
Screening COc1ccc(N/N=C(/C(N)=O)C2=NC(C)(C)Cc3ccccc32)cc1 returned HT1080NT lethal inconclusive, HT1080 IDH1KD tx inconclusive, DT40 TDP1 no CPT 16µM, TDP1 cell CPT 16µM and IL-1B inflam inh inactive.
Screening CCN(CC(=O)Nc1cc(Cl)ccc1OC)CC(=O)NC1CCS(=O)(=O)C1 (configuration not stated) returned HT1080NT lethal inactive, HT1080 IDH1KD tx inactive, DT40 TDP1 no CPT inactive, TDP1 cell CPT inactive and IL-1B inflam inh inactive.
O=C(NCc1nnc2n1CCN(C(=O)c1cccc(Cl)c1)CC2)C1CC1 was read as DT40 TDP1 no CPT inactive and TDP1 cell CPT inactive[9.04 µM].
O=C(O)CCSc1nc2ccccc2n1CCOc1ccccc1 was read as HT1080NT lethal inactive, HT1080 IDH1KD tx inactive, DT40 TDP1 no CPT inactive, TDP1 cell CPT inactive and IL-1B inflam inh inactive.
Screening CCOC(=O)N1CCC(NC(=O)c2cc(S(=O)(=O)NCCc3ccccc3)ccc2F)CC1 returned HT1080NT lethal inactive, HT1080 IDH1KD tx inactive, DT40 TDP1 no CPT inconclusive, TDP1 cell CPT inconclusive and IL-1B inflam inh inactive.
Screening CCn1c(=O)c(C(=O)NNC(=O)c2cccc(Cl)c2)c(O)c2ccccc21 returned HT1080NT lethal 13µM, HT1080 IDH1KD tx inconclusive, DT40 TDP1 no CPT inconclusive, TDP1 cell CPT 23.1µM and IL-1B inflam inh inactive.
`CC1(C)CC(NC(=O)c2ccc(Cl)c(S(=O)(=O)N(Cc3ccccc3)c3ccccc3)c2)CC(C)(C)N1` gave HT1080NT lethal inactive, HT1080 IDH1KD tx inactive, DT40 TDP1 no CPT inconclusive, TDP1 cell CPT inconclusive and IL-1B inflam inh -110.
For Cc1nc(Cl)nc(N(C)c2ccccc2)c1[N+](=O)[O-] the results were HT1080NT lethal inconclusive, HT1080 IDH1KD tx inactive, DT40 TDP1 no CPT inconclusive, TDP1 cell CPT inconclusive and IL-1B inflam inh -81.8.
`Cc1ccc(N2C(=O)C3C4C=CC(CNC(=S)Nc5cccc(Cl)c5)(O4)C3C2=O)cc1` (configuration not stated) gave HT1080NT lethal inactive, HT1080 IDH1KD tx inactive, DT40 TDP1 no CPT 14.6µM, TDP1 cell CPT inconclusive and IL-1B inflam inh inactive.
`Cc1cccc(N(CC(=O)NCc2ccccc2)S(C)(=O)=O)c1C` gave DT40 TDP1 no CPT inactive and TDP1 cell CPT inactive.
